Assay outcomes from PubChem BioAssay.
hgDAF12 agonist: H. glycines DAF-12 receptor agonists, primary screen, cell-based, luminescence, HEK293, GAL4 fusion, UAS-luciferase | HEK293 GAL4-hgDAF12 UAS-luciferase reporter, agonist luminescence; normalized to butyrate control | activation, % at 6.8 µM | 370,000 tested, 1.8% active;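 active means activation above a cutoff set at the mean of all screened compounds plus 3 SD, cut at about 10% in these data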;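 further: 0% = DMSO wells and 100% = sodium butyrate wells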
ssDAF12 agonist: S. stercoralis DAF-12 nuclear receptor activators, primary screen, cell-based, luminescence, HEK293, GRIP1 co-expression, lit1-tk-luc; 370,000 tested, 1% active; AID 652126, 2013; HEK293 ssDAF-12/GRIP1 lit1-tk-luc reporter; % of 3 µM dafachronic acid response; activation, % at 6.8 µM;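 active means activation above the mean over all tested compounds plus 3 SD, cut at about 0.9% in these data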;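 further: 0% = DMSO-only wells and 100% = 3 µM delta7-dafachronic acid wells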
DAX1 inh-1: DAX1 (NR0B1) inhibitors on StAR promoter, primary screen, cell-based, luminescence, SF-1 (NR5A1), full-length DAX-1 | HEK293T StAR-luciferase reporter, SF-1/DAX-1 repression relief | inhibition, % at 6.8 µM | 370,000 tested, 1.1% active | AID 652010, 2013;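 active means inhibition above the mean over all tested compounds plus 3 SD, cut at about 3.6% in these data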;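 further: 0% = DAX-1 cells with DMSO and 100% = cells lacking DAX-1 with DMSO; higher inhibition means more luminescence from relief of DAX-1 repression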
DAX1 inh-2: DAX1 (NR0B1) inhibitors, primary screen, cell-based, HEK293, Gal4-DAX1, luciferase luminescence | Nuclear receptor subfamily 0 group B member 1 (Homo sapiens), P51843 | HEK293 Gal4-DAX1 luciferase reporter | inhibition, % at 6.75 µM | 340,000 tested, 0.99% active | AID 504766, 2011;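 active means inhibition above the mean over all tested compounds plus 3 SD, cut at about 4.2% in these data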;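 further: 0% = DAX1-transfected cells with DMSO and 100% = empty-vector control cells with DMSO; inhibition shows as a rise in luminescence from relieved DAX1 repression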
Target sequence (P51843 207-470 limits assumed): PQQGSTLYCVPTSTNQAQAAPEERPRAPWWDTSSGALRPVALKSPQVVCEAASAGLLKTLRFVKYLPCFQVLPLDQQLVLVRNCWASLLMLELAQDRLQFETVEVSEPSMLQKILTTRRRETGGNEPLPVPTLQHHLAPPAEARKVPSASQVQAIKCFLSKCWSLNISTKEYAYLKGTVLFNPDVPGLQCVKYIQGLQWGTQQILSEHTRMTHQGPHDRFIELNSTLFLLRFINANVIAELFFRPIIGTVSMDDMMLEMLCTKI
FXN GAA850 act: FXN promoter activators, primary screen, cell-based, luciferase luminescence, HEK293 lucGAA850; activation, % at 6 µM; HEK293 lucGAA850 FXN promoter luciferase reporter, 24 h; percent of 10 µM SAHA response; 360,000 tested, 0.56% active; AID 540364, 2011;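 active means activation above the average of all compounds screened plus 3 SD, cutoff fixed separately per campaign, cut at about 7.5% in these data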;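 further: 0% = DMSO wells and 100% = 10 µM SAHA wells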
hcDAF12 agonist: H. contortus DAF-12 nuclear receptor activators, primary screen, cell-based, luminescence, HEK293, lit1-tk-luc reporter | HEK293 hcDAF-12 lit1-tk-luc reporter; 0% DMSO, 100% Δ7-dafachronic acid | activation, % at 6.8 µM | 370,000 tested, 1.4% active | AID 652067, 2013;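 active means activation above the mean of all tested compounds plus 3 SD, cut at about 5.5% in these data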;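 further: 100% = response to 3 µM Δ7-dafachronic acid high control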
An asterisk follows results filed as active; . = not tested or not shown. Only some compounds are listed: those with a hit (about 4.5% of all), similar ones and a draw of the others.

SMILES	hgDAF12 agonist	ssDAF12 agonist	DAX1 inh-1	DAX1 inh-2	FXN GAA850 act	hcDAF12 agonist
CCN(CC)C(=O)CCc1nnc(Cc2cccc(C(F)(F)F)c2)o1	13.2*	0.9	0.9	1.5	5.3	2.4
Cc1ccc(C(=O)CSc2nnc3ccccn23)c(C)c1	10.7*	0.1	4.4*	0.8	0.2	5.7*
Cc1cccc(CN2C(=O)c3ccccc3S(=O)(=O)c3ccc(C(=O)NCCCN4CCCC4)cc32)c1	2.8	-0.5	1.4	0.1	2.9	2.2
COc1ccc(S(=O)(=O)NC(C)C(=O)NCc2ccncc2)cc1OC (stereo not drawn)	0.7	-1.2	0.0	5.8*	-0.5	0.2
CCCNC(=O)c1cc(S(=O)(=O)N2CCCCC2)ccc1N1CCOCC1	3.8	-1.2	0.4	-0.4	1.7	-0.2
COc1cccc(C(=O)Nc2ccc(C)cc2)c1	9.3	1.6*	4.0*	0.7	2.5	5.1
COc1ccc(C2CC(=O)C(c3ccc(C)cc3)=CN2Cc2ccccc2)cc1 (stereo not drawn)	2.7	-1.0	-0.6	.	.	-2.7
CCOc1cc(C2NN=C(c3ccccc3)S2)ccc1OCc1ccc(F)cc1 (stereo not drawn)	11.9*	1.1*	2.5	3.0	7.4	4.3
Cc1ccc(NC(=O)C(Cc2ccccc2)N2C(=O)C3C4CCC(C4)C3C2=O)cc1Cl (stereo not drawn)	2.6	-1.4	0.0	-2.5	-2.9	-0.8
CCCCCCCCN1C(=O)[C@@H](CC(=O)N2CCCC2)C[C@@]2(C(=O)OC)C1=C[C@H](C(C)C)O[C@@H]2C1CC1	-0.2	-0.8	-1.4	.	.	0.0
Cc1cc(C)n(-c2nc3ccccc3nc2Nc2ccc3c(c2)OCO3)n1	-0.8	-1.8	0.0	0.8	3.5	-0.8
Cc1ccc(Cl)cc1N1C(=O)CC(Sc2ncccn2)C1=O (stereo not drawn)	-2.0	-0.1	-0.2	4.7*	1.1	-0.9
CC(=O)Nc1ccc(NC(=O)CCS(=O)(=O)c2ccc3c(c2)oc(=O)n3C)cc1	-0.4	0.2	0.1	0.2	-0.6	-0.2
COC(=O)C1CN(C2CC2)CCS(=O)(=O)N1Cc1cn(Cc2ccc(F)cc2)nn1 (stereo not drawn)	3.2	-1.2	0.0	.	.	-0.7
Cc1ccn2c(C(=O)c3ccc(Cl)cc3)cnc2c1	12.8*	-0.1	3.9*	1.1	0.6	5.5
COc1ccc(Cc2c(C(C)(C)C)nc3cc(C)c(Br)c(C)n23)c(C)c1	3.8	1.8*	0.0	.	.	0.5
O=C(c1cc([N+](=O)[O-])[nH]n1)N1CCSCC1	1.1	-2.2	1.9	5.4*	0.3	-0.3
CCc1ccc(Nc2ncnc3nc[nH]c23)cc1	11.8*	-0.4	3.1	5.3*	3.6	3.9
COc1cc(-n2c(C)nc3cc(C(=O)N4CCCN(C(C)=O)CC4)ccc32)cc(OC)c1OC	3.8	-0.5	0.7	.	.	-1.2
CC(=O)Nc1ccc(N=Nc2ccc(O)cc2)cc1	12.0*	-0.1	2.3	1.8	2.3	4.1
COc1ccc(OC)c(C(=O)CSc2nnnn2C)c1	-0.9	-0.8	1.1	0.4	0.8	-1.9
CCNC(=O)N(C)C[C@H]1N[C@@](C)(C(=O)OC)[C@H]2C(=O)N(Cc3ccccc3)C(=O)[C@@H]12	-1.3	-0.3	3.0	-2.1	-1.4	0.7
O=C1CSC(c2cccnc2)N1CC1CC1 (stereo not drawn)	1.4	-0.2	-0.6	4.8*	1.0	0.2
CC(=O)c1cc(-c2ccc3nonc3c2)c(=O)n2c1CCC2	-3.1	-1.1	-0.7	.	.	-1.0
CC(C)c1cc(C(=O)NCCc2ccccc2)no1	5.6	0.9	2.9	7.4*	6.6	4.5
COc1c(C)cccc1C(=O)Nc1ccc(CN2CCOCC2)cc1	6.9	-0.6	3.5	3.8	5.1	6.0*
CCOC(=O)c1sc(=NC(=O)c2cccc(OC)c2)n(C)c1C	8.4	-1.2	1.2	0.3	3.7	-0.6
CC(C)c1ccc(NC(=O)Nc2nc(CN)cs2)cc1	11.8*	-0.7	1.8	.	4.0	1.2
